Several values for one entry are separate records, joined by “and”; a condition that tells them apart may be missing. Equal values may be shown once. Activity calls are given as the source filed them.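 Rule for the calls, unless noted: active = compounds whose cell count with miR-34 switched on is under 0.7 times the count with it off; inactive = the rest.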
Tests used:
[1] = compounds altering viability of human ES cells (AID 493140; call rule not given here;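 note: cells exposed to compounds for four days before counting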); settings: human embryonic stem cell survival screen; stronger effect = higher value
[2] = P. berghei load reduction in hepatocytes – cell-based, HepG2, luciferase luminescence, HepG2 viability, primary screen (AID 624349; in the data active = parasite load remaining mostly below about 12%, no sharp cut-off; inactive = mostly above about 10%;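 note: 100% = mean of DMSO negative control wells on the same plate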); settings: P. berghei liver stage in HepG2, luciferase luminescence, concentration not given here; parasite load remaining: stronger effect = lower value; viability: measured here: HepG2 viability without parasites
[3] = Wnt pathway potentiators raising nuclear beta-catenin – imaging, WNT3A-conditioned medium, mouse C2C12, NPC library, primary screen (AID 1117326; in the data active = nuclear beta-catenin stimulation mostly above about 4.2%, no sharp cut-off; inactive = mostly below about 10%); settings: stronger effect = higher value
[4] = stimulators of insulin release from INS-1E, primary screen, cell-based, 5 mM glucose, NPC library (AID 1117329;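 active = compound raises insulin release from rat beta cells at 5 mM glucose, no numeric limit stated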); settings: rat INS-1E insulin secretion, at 10 µM, stronger effect = higher value
[5] = growth inhibition of GSK3B-pretreated HCT116 cells – cell-based, CellTiter-Glo, 0.2 to 20 µM (AID 1117336;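 active = compounds lowering colon cancer cell viability after pretreatment blocking the GSK3B kinase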); settings: HCT116 viability after GSK3B inhibitor, at 20 µM, stronger effect = higher value
[6] = inhibition of endothelial tube formation, primary screen, imaging, VEGF stimulated, CD31 staining, tube area, NPC library (AID 1117340;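 active = compound that reduces growth-factor-driven endothelial tube area in a mixed cell culture, no cutoff stated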); settings: VEGF-stimulated ADSC/ECFC co-culture, at 10 µM, stronger effect = higher value
[7] = GLP1 release stimulators, primary, NCI-H716, NPC library (AID 1117341;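 active = compound raises GLP1 secretion from the human gut endocrine cells, with no numeric limit stated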); settings: NCI-H716 cells, at 10 µM, stronger effect = higher value
[8] = HCT116 colon cancer cell growth inhibition, primary screen, CellTiter-Glo luminescence, NPC library (AID 1117342;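 active = compounds that lower survival of HCT116 colon cancer cells in the luminescence readout, no numeric limit stated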); settings: at 20 µM (top of the series)
[9] = reduced SW480 viability measured with CellTiter-Glo, NPC library, primary (AID 1117343;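 active = compounds that lower viability of the colon cancer cells in the luminescence readout, with no numeric limit stated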); settings: CellTiter-Glo luminescence; at 20 µM (top of the series) unless noted
[10] = NPC library primary testing for decreased DLD-1 cell viability via CellTiter-Glo (AID 1117346;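 active = compounds that lower survival of DLD-1 colon cancer cells in the luminescence readout, no cutoff given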); settings: DLD-1 viability, CellTiter-Glo luminescence; at 20 µM (top of the series)
[11] = EMT-state selective cytotoxicity in co-culture – imaging, PC-3E GFP, TEM4-18 mCherry, primary screen (AID 1345086;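 active = compounds killing one labelled cell type while sparing the other, by normalised counts and ratio limits, not self-fluorescent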;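 for all read-outs here: cells exposed to compound for 72 h before imaging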;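 for red/green cell ratio (normalised): normalised mesenchymal count divided by normalised epithelial count so high means epithelial killing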); settings: PC-3E GFP / TEM4-18 mCherry co-culture, imaging cell counts, at 1 µM; for red/green cell ratio (normalised): actives lie on both sides, counts scaled to control wells, 1 = unselective
[12] = viability loss with induced miR-34 in A549 – imaging, A549 dox-inducible miR-34, nuclei and caspase counts, primary screen (AID 1347080); settings: A549 miR-34 inducible, Hoechst nuclei count, 48 h
[13] = MELAS cybrid and Rieske KO viability enhancers – cell-based, MELAS cybrids, Rieske KO mouse fibroblasts, CellTiter-Glo, primary screen (AID 1508586;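 active = mean z-score across replicates of 1.96 or higher in either the MELAS or the Rieske mutant cell line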;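 note: z relative to plate mean and SD of compound and empty wells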); settings: low glucose
[14] = biological target: NAD(+) hydrolase SARM1 (Homo sapiens) (UniProt Q6SZW1); assay: blocking NAD cleavage by SARM1 SAM-TIR – cell lysate, NAD-Glo luminescence (AID 1508614;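 active = compound whose remaining NAD level is above about 45 nM, limit read from the data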;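 note: higher remaining NAD means stronger inhibition of SARM1 NADase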); settings: SAM-TIR HEK293T lysate NADase, at 1 µM, stronger effect = higher value
[15] = measured here: epithelial PC-3E GFP cell survival
[16] = measured here: mesenchymal TEM4-18 mCherry cell survival
[17] = stronger effect = lower value, cell number ratio, induced over uninduced
[18] = measured here: relative caspase fold change +Dox/-Dox
[19] = measured here: total cells with miR-34 induction, stronger effect = lower value
[20] = measured here: total cells without miR-34 induction
[21] = MELAS cybrid survival, CellTiter-Glo 48 h, stronger effect = higher value
[22] = Rieske KO mouse fibroblast survival, CellTiter-Glo 72 h

NAD(+) hydrolase SARM1 (Homo sapiens), sequence (Q6SZW1 whole entry, looked up): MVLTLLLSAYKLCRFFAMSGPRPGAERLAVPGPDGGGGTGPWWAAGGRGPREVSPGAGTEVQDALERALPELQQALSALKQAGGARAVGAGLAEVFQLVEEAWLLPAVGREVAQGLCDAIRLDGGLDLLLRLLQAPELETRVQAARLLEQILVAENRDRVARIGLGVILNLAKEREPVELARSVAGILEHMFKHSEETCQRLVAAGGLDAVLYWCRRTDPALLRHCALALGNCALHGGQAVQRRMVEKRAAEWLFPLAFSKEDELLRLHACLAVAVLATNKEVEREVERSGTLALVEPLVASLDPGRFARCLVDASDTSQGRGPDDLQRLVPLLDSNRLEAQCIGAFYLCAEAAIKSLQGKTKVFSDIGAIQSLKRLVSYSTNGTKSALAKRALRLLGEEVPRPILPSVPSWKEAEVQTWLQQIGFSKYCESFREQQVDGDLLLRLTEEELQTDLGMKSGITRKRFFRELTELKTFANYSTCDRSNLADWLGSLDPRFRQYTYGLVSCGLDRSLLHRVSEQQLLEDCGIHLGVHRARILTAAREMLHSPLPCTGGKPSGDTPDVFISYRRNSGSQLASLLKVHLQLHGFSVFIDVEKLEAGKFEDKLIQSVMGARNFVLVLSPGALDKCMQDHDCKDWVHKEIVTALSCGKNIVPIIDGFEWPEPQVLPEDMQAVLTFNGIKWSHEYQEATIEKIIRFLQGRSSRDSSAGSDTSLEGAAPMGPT

## Clc1ccc(Cn2c(CN3CCCC3)nc3ccccc32)cc1
[1]
  survival: 21.8 (inactive)
[2]
  parasite load remaining: 30.7% (inactive) and 102% (inactive)
  viability: 47.8% and 90.5%
[3]; at 10 µM
  nuclear beta-catenin stimulation: 3.1% (inactive)
[3]; stimulation, at 2 µM
  nuclear beta-catenin stimulation: 3%
[4]
  insulin secretion stimulation: 4.9% (inactive)
[5]
  viability decrease: -123% (inactive)
[6]
  tube area decrease: 14.2% (inactive)
[7]
  GLP1 secretion stimulation: 6.1% (inactive)
[8]
  inhibition of viability: 34% (inactive)
[9]
  viability decrease (inhibition): 61.5% (active)
[10]
  viability decrease (inhibition): 19.7% (inactive)
[11]
  red/green cell ratio (normalised): 0.77 (inactive)
[11]; [15]
  normalised cell number: 1.28
[11]; [16]
  normalised cell number: 0.98
[12]; [17]
  fold change: 1.11 (inactive) and 0.92 (inactive)
[12]; [18]
  fold change: 2.1 and 1.3
[12]; [19]
  cell count: 5510 and 8130
[12]; [20]
  cell count: 4960 and 8840
[13]; [21]
  z-score: 0.821 (inactive)
[13]; [22]
  z-score: 0.481
[14]
  remaining NAD: 10 nM (inactive)

## Clc1ccc(C(Cn2ccnc2)OCc2ccsc2Cl)c(Cl)c1 (stereo not drawn)
[2]
  parasite load remaining: 37.3% (inactive) and 6.58% (inactive)
  viability: 97.8% and 62%
[3]; at 10 µM
  nuclear beta-catenin stimulation: 4.5% (inactive)
[3]; stimulation, at 2 µM
  nuclear beta-catenin stimulation: 0.7%
[4]
  insulin secretion stimulation: 0.9% (inactive)
[5]
  viability decrease: 100% (active)
[6]
  tube area decrease: 110% (active)
[7]
  GLP1 secretion stimulation: 10.8% (inactive)
[8]
  inhibition of viability: 100% (active)
[9]
  viability decrease (inhibition): 123% (active)
[10]
  viability decrease (inhibition): 103% (active)
[11]
  red/green cell ratio (normalised): 1.15 (inactive)
[11]; [15]
  normalised cell number: 0.85
[11]; [16]
  normalised cell number: 0.97
[12]; [17]
  fold change: 0.919 (inactive) and 0.86 (inactive) and 0.892 (inactive)
[12]; [18]
  fold change: 0.876 and 3.84 and 1.06
[12]; [19]
  cell count: 7290 and 10300 and 7120
[12]; [20]
  cell count: 7930 and 12000 and 7980
[13]; [21]
  z-score: -0.0566 (inactive) and 0.885 (inactive) and 0.0763 (inactive)
[13]; [22]
  z-score: -0.152 and 0.306 and -0.538
[14]
  remaining NAD: 10 nM (inactive)

## O=C(Nc1ccccc1)OCC(CN1CCCCC1)OC(=O)Nc1ccccc1 (stereo not drawn)
[1]
  survival: 16 (inactive)
[2]
  parasite load remaining: 59.3% (inactive) and 41.7% (inactive) and 36.2% (inactive)
  viability: 79.1% and 91.5% and 107%
[3]; at 10 µM
  nuclear beta-catenin stimulation: -0.9% (inactive)
[3]; stimulation, at 2 µM
  nuclear beta-catenin stimulation: -0.9%
[4]
  insulin secretion stimulation: 14.9% (inactive)
[5]
  viability decrease: 36.4% (inactive)
[6]
  tube area decrease: 1.6% (inactive)
[7]
  GLP1 secretion stimulation: -0.5% (inactive)
[8]
  inhibition of viability: 75.7% (active)
[9]
  viability decrease (inhibition): 65.2% (active)
[10]
  viability decrease (inhibition): 32.3% (inactive)
[11]
  red/green cell ratio (normalised): 0.79 (inactive)
[11]; [15]
  normalised cell number: 1.18
[11]; [16]
  normalised cell number: 0.92
[12]; [17]
  fold change: 0.99 (inactive) and 0.916 (inactive)
[12]; [18]
  fold change: 1.08 and 5.69
[12]; [19]
  cell count: 8030 and 11400
[12]; [20]
  cell count: 8110 and 12500
[13]; [21]
  z-score: 0.475 (inactive)
[13]; [22]
  z-score: -0.0131
[14]
  remaining NAD: 10 nM (inactive)

## CCOc1nc2cccc(C(=O)O)c2n1Cc1ccc(-c2ccccc2-c2nn[nH]n2)cc1
[2]
  parasite load remaining: 51% (inactive)
  viability: 130%
[3]; at 10 µM
  nuclear beta-catenin stimulation: -1.9% (inactive)
[3]; stimulation, at 2 µM
  nuclear beta-catenin stimulation: 0.8%
[4]
  insulin secretion stimulation: 1.4% (inactive)
[5]
  viability decrease: -7.7% (inactive)
[6]
  tube area decrease: 5.3% (inactive)
[7]
  GLP1 secretion stimulation: -1.6% (inactive)
[8]
  inhibition of viability: -9.8% (inactive)
[9]
  viability decrease (inhibition): 16.8% (inactive)
[10]
  viability decrease (inhibition): -13% (inactive)
[11]
  red/green cell ratio (normalised): 1.24 (inactive)
[11]; [15]
  normalised cell number: 1.08
[11]; [16]
  normalised cell number: 1.35
[12]; [17]
  fold change: 1.02 (inactive) and 0.834 (inactive)
[12]; [18]
  fold change: 0.596 and 1.3
[12]; [19]
  cell count: 7490 and 8900
[12]; [20]
  cell count: 7350 and 10700
[13]; [21]
  z-score: -0.183 (inactive) and 0.664 (inactive) and -0.412 (inactive)
[13]; [22]
  z-score: -0.0185 and -0.257 and -0.953
[14]
  remaining NAD: 10 nM (inactive)

## CCCCOC(=O)c1ccc(O)cc1
[1]
  survival: 2.33 (inactive)
[2]
  parasite load remaining: 105% (inactive) and 43.2% (inactive)
  viability: 94.2% and 99.8%
[3]; at 10 µM
  nuclear beta-catenin stimulation: 1.7% (inactive)
[3]; stimulation, at 2 µM
  nuclear beta-catenin stimulation: 1.9%
[4]
  insulin secretion stimulation: 4.6% (inactive)
[5]
  viability decrease: -64.4% (inactive)
[6]
  tube area decrease: 17% (inactive)
[7]
  GLP1 secretion stimulation: -6.3% (inactive)
[8]
  inhibition of viability: 15% (inactive)
[9]
  viability decrease (inhibition): 67.9% (active)
[10]
  viability decrease (inhibition): 9.6% (inactive)
[11]
  red/green cell ratio (normalised): 1.09 (inactive)
[11]; [15]
  normalised cell number: 1.43
[11]; [16]
  normalised cell number: 1.56
[12]; [17]
  fold change: 0.899 (inactive) and 0.857 (inactive)
[12]; [18]
  fold change: 1.34 and 7.37
[12]; [19]
  cell count: 8710 and 10100
[12]; [20]
  cell count: 9690 and 11800
[13]; [21]
  z-score: 0.705 (inactive)
[13]; [22]
  z-score: -0.347
[14]
  remaining NAD: 10 nM (inactive)

## NCCc1ccn[nH]1
[1]
  survival: 17.5 (inactive)
[2]
  parasite load remaining: 35.3% (inactive) and 97.6% (inactive)
  viability: 49.8% and 93.1%
[3]; at 10 µM
  nuclear beta-catenin stimulation: 1% (inactive)
[3]; stimulation, at 2 µM
  nuclear beta-catenin stimulation: 0.9%
[4]
  insulin secretion stimulation: -1.5% (inactive)
[5]
  viability decrease: -5% (inactive)
[6]
  tube area decrease: -21.4% (inactive)
[7]
  GLP1 secretion stimulation: 1.1% (inactive)
[8]
  inhibition of viability: -8.9% (inactive)
[9]
  viability decrease (inhibition): 12.5% (inactive)
[10]
  viability decrease (inhibition): -9.4% (inactive)
[11]
  red/green cell ratio (normalised): 0.76 (inactive)
[11]; [15]
  normalised cell number: 1.25
[11]; [16]
  normalised cell number: 0.95
[12]; [17]
  fold change: 0.91 (inactive)
[12]; [18]
  fold change: 1.36
[12]; [19]
  cell count: 9040
[12]; [20]
  cell count: 9920
[13]; [21]
  z-score: 0.417 (inactive)
[13]; [22]
  z-score: 0.115
[14]
  remaining NAD: 10 nM (inactive)

## CC1CCc2c(N3CCC(O)CC3)c(F)cc3c(=O)c(C(=O)O)cn1c23 (stereo not drawn)
[2]
  parasite load remaining: 84.8% (inactive) and 5.38% (inactive)
  viability: 88.5% and 76.5%
[3]; at 10 µM
  nuclear beta-catenin stimulation: 0% (inactive)
[3]; stimulation, at 2 µM
  nuclear beta-catenin stimulation: 0.1%
[4]
  insulin secretion stimulation: 1.15% (inactive)
[5]
  viability decrease: 74.1% (active)
[6]
  tube area decrease: -22.8% (inactive)
[7]
  GLP1 secretion stimulation: 4% (inactive)
[8]
  inhibition of viability: 59% (active)
[9]
  viability decrease (inhibition): 37.2% (inactive)
[10]
  viability decrease (inhibition): 5.4% (inactive)
[11]
  red/green cell ratio (normalised): 0.89 (inactive)
[11]; [15]
  normalised cell number: 0.98
[11]; [16]
  normalised cell number: 0.87
[12]; [17]
  fold change: 0.9 (inactive) and 0.988 (inactive) and 0.927 (inactive)
[12]; [18]
  fold change: 0.795 and 0.525 and 0.967
[12]; [19]
  cell count: 8750 and 7880 and 9830
[12]; [20]
  cell count: 9720 and 7980 and 10600
[13]; [21]
  z-score: -0.315 (inactive) and -0.705 (inactive) and 0.586 (inactive)
[13]; [22]
  z-score: -0.0888 and -0.895 and -0.392
[14]
  remaining NAD: 10 nM (inactive)

## CCCCOc1cc(C(=O)OCCN(CC)CC)ccc1N
[1]
  survival: 11.5 (inactive)
[2]
  parasite load remaining: 22.4% (inactive) and 92.2% (inactive)
  viability: 49.5% and 89.9%
[3]; at 10 µM
  nuclear beta-catenin stimulation: 1.9% (inactive)
[3]; stimulation, at 2 µM
  nuclear beta-catenin stimulation: 3.9%
[4]
  insulin secretion stimulation: 50.7% (active)
[5]
  viability decrease: 45.5% (inactive)
[6]
  tube area decrease: 14.2% (inactive)
[7]
  GLP1 secretion stimulation: 7.1% (inactive)
[8]
  inhibition of viability: 66% (active)
[9]
  viability decrease (inhibition): 51.8% (active)
[10]
  viability decrease (inhibition): 81.6% (active)
[11]
  red/green cell ratio (normalised): 0.93 (inactive)
[11]; [15]
  normalised cell number: 1.02
[11]; [16]
  normalised cell number: 0.95
[12]; [17]
  fold change: 0.886 (inactive) and 0.893 (inactive) and 0.93 (inactive)
[12]; [18]
  fold change: 1.39 and 0.433 and 0.883
[12]; [19]
  cell count: 8530 and 8120 and 7780
[12]; [20]
  cell count: 9620 and 9090 and 8360
[13]; [21]
  z-score: 0.206 (inactive) and -0.26 (inactive) and 0.345 (inactive)
[13]; [22]
  z-score: -0.405 and -0.149 and 0.0628
[14]
  remaining NAD: 10 nM (inactive)

— PubChem BioAssay
